Results on eight compounds are retold here after PubChem BioAssay (NCI).

Test systems include DU-145 prostate; K-562 leukemia; MALME-3M melanoma; MDA-MB-231 breast; RXF 393 renal; SF-268 CNS; SF-295 CNS; SF-539 CNS; UACC-257 melanoma; M14 melanoma; HCT-15 colon; HT29 colon; SNB-75 CNS; SNB-19 CNS; U251 CNS; SK-MEL-5 melanoma; UACC-62 melanoma; LOX IMVI melanoma; SK-MEL-28 melanoma; PC-3 prostate.
Holding throughout (test): NCI-60 one-dose screen, 48 h (100 = growth as untreated, 0 = no growth, -100 = all killed)
What all share (conditions): 10 µM unless noted

The panel holds about 83,000 compounds, 20% with a hit somewhere; the sample as a whole holds those more often.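 In brief: 96-well plates, 48 h treatment, single concentration, percent growth endpoint.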 A number with no mark means an inactive call. Active and inactive are the calls of the source. The calls were made as follows: active = growth percent below 10; inactive = the rest.

`CC(=O)c1c(C)nc(-c2cc(C)cc(Cl)c2)nc1-c1cccc(Oc2ccccc2)c1`: the growth in the test with DU-145 prostate was 85.8%; with K-562 leukemia, 19.9%; in the test with MALME-3M melanoma it was 74.8%; with MDA-MB-231 breast, 55%; in the test with RXF 393 renal, 90.5%; with SF-268 CNS it was 71%. For the same compound, the growth in the test on SF-295 CNS was 77.3%; in the test with SF-539 CNS, 86%; in the test on UACC-257 melanoma it was 81.1%; in the test on M14 melanoma it was 31.7%; in the test on HCT-15 colon it was 60.2%; in the test on HT29 colon, 39.5%. Moreover, the growth in the test with SNB-75 CNS is 72.4%; with SNB-19 CNS, 79.3%; with U251 CNS, 76.1%; with SK-MEL-5 melanoma, 77.1%; in the test with UACC-62 melanoma it was 52.1%; in the test on LOX IMVI melanoma, 78.4%. In the test with SK-MEL-28 melanoma, the growth is 76.2%.

For the compound `CC(C)c1[nH]ncc1-c1nc2ccc3[nH]ncc3c2c2c1CCCC2`, the growth with DU-145 prostate was 33.9%; with K-562 leukemia, 42%; in the test on MALME-3M melanoma, 52.6%; in the test on MDA-MB-231 breast, 35.6%; in the test with RXF 393 renal, -8.2% (active); in the test with SF-268 CNS, 36.7%. Moreover, the growth in the test on SF-295 CNS was 43.1%; in the test on SF-539 CNS it was 23%; in the test with UACC-257 melanoma, 44%; in the test on M14 melanoma, 37.1%; with HCT-15 colon, 37.5%; in the test on HT29 colon it was 35%. Further, the growth with SNB-75 CNS is -3.19% (active); with U251 CNS, 37.7%; in the test with SK-MEL-5 melanoma, 45.2%; in the test on UACC-62 melanoma, 34.1%; in the test with LOX IMVI melanoma, 23.6%.

Consider `CNC(=O)c1cc(Oc2ccc(NC(=O)c3[nH]c(SC)nc3-c3ccc(F)cc3)cc2)ccn1`, for which the growth in the test with DU-145 prostate is 59.6%; with K-562 leukemia, 7.07% (active); in the test with MALME-3M melanoma, -7.31% (active); in the test on MDA-MB-231 breast it was 62.9%; in the test on RXF 393 renal, 70.9%; with SF-268 CNS, 72.5%. For the same compound, the growth is 46.3% in the test with SF-295 CNS; 65.5% with SF-539 CNS; 33.1% in the test with UACC-257 melanoma; 12.7% in the test on M14 melanoma; 72.5% with HCT-15 colon; 12.8% in the test with HT29 colon. In addition, the growth with SNB-75 CNS was 78.7%; in the test with SNB-19 CNS it was 99.3%; in the test on U251 CNS, 84.6%; in the test with SK-MEL-5 melanoma, 23.3%; with UACC-62 melanoma, 5.44% (active); in the test on LOX IMVI melanoma it was 57.7%. Also, the growth in the test on SK-MEL-28 melanoma is 22.3%.

Take `Cc1cc(C)c2c(NC(=O)Nc3ccc(Cl)c(Cl)c3)n[nH]c2n1`: the growth with DU-145 prostate is 105%; in the test with K-562 leukemia, 91%; with MALME-3M melanoma it was 90.4%; in the test with MDA-MB-231 breast, 104%; in the test with RXF 393 renal it was 105%; in the test with SF-268 CNS it was 103%. Also, the growth was 93.4% in the test on SF-295 CNS; 112% in the test with SF-539 CNS; 110% in the test with UACC-257 melanoma; 109% in the test with M14 melanoma; 100% with HCT-15 colon; 96.9% in the test with HT29 colon. Further, the growth was 88.7% with SNB-75 CNS; 101% in the test on SNB-19 CNS; 102% in the test on U251 CNS; 103% with PC-3 prostate; 103% with SK-MEL-5 melanoma; 103% with UACC-62 melanoma. The growth in the test on LOX IMVI melanoma was 99.8%; with SK-MEL-28 melanoma, 104%.

With `COc1ccc(/C(=C\c2cc(OC)c(OC)c(OC)c2)C(=O)N2CCNCC2)cc1`, the growth in the test with DU-145 prostate was 112%; with K-562 leukemia, 92.4%; in the test with MALME-3M melanoma, 108%; in the test on MDA-MB-231 breast, 102%; in the test on RXF 393 renal, 99.2%; in the test on SF-268 CNS, 103%. The growth in the test on SF-295 CNS was 104%; in the test on SF-539 CNS it was 102%; in the test with UACC-257 melanoma, 91.3%; with M14 melanoma it was 99%; with HCT-15 colon, 104%; with HT29 colon it was 95.6%. The growth is 83% with SNB-75 CNS; 99.7% in the test with SNB-19 CNS; 94.6% with U251 CNS; 93.4% in the test with SK-MEL-5 melanoma; 90% in the test on UACC-62 melanoma; 87.5% with LOX IMVI melanoma. Moreover, the growth in the test on SK-MEL-28 melanoma was 112%.

Regarding `NNC(=O)Cc1ccccc1`, the growth in the test with DU-145 prostate is 104%; with K-562 leukemia, 56.6%; in the test with MALME-3M melanoma, 99.7%; in the test with MDA-MB-231 breast it was 83.7%; with RXF 393 renal, 126%; in the test on SF-268 CNS it was 86.4%. Moreover, the growth with SF-295 CNS is 79.7%; with SF-539 CNS it was 92.5%; in the test with UACC-257 melanoma it was 122%; in the test with M14 melanoma it was 74.5%; in the test with HCT-15 colon, 82.7%; in the test with HT29 colon, 101%. Moreover, the growth in the test on SNB-75 CNS was 77.8%; in the test with SNB-19 CNS it was 93.1%; in the test on U251 CNS it was 91.8%; in the test on PC-3 prostate it was 56.9%; in the test on SK-MEL-5 melanoma it was 96.9%; in the test with UACC-62 melanoma it was 45.8%. Further, the growth in the test with LOX IMVI melanoma is 50.7%; in the test on SK-MEL-28 melanoma, 108%.

Turning to `Cc1[nH]nc2ccc3nc(-c4ccc5[nH]ncc5c4)c4c(c3c12)CCCC4`, the growth with DU-145 prostate was 33.9%; in the test with K-562 leukemia, 14.3%; in the test with MALME-3M melanoma, 7.88% (active); in the test with MDA-MB-231 breast it was 42.6%; in the test with RXF 393 renal it was 9.13% (active); with SF-268 CNS, 33.8%. The growth in the test with SF-295 CNS was 31.1%; in the test on SF-539 CNS it was 18.7%; in the test on UACC-257 melanoma it was 50.6%; in the test on M14 melanoma, 18.9%; in the test with HCT-15 colon, 16.2%; in the test with HT29 colon, 22.1%. Besides, the growth was 6.45% (active) in the test on SNB-75 CNS; 35.8% in the test on SNB-19 CNS; 26.4% in the test with U251 CNS; 10.4% with SK-MEL-5 melanoma; 10.1% in the test on UACC-62 melanoma; 29.6% with LOX IMVI melanoma.

As for `O=C(OCc1ccc2c(Br)cc(Br)c(O)c2n1)c1cc2ccccc2[nH]1`, the growth in the test on DU-145 prostate is -91.6% (active); with K-562 leukemia it was 1.14% (active); in the test with MALME-3M melanoma, -85.5% (active); with MDA-MB-231 breast, -81.9% (active); with RXF 393 renal it was -91.4% (active); in the test with SF-268 CNS it was -51.5% (active). Further, the growth is 68.5% with SF-295 CNS; -96.3% (active) in the test on SF-539 CNS; -64.6% (active) in the test with UACC-257 melanoma; -64.7% (active) in the test with M14 melanoma; -66.7% (active) with HCT-15 colon; -82.5% (active) in the test with HT29 colon. Also, the growth is -46.3% (active) with SNB-75 CNS; 22.7% in the test with U251 CNS; -55.6% (active) in the test on PC-3 prostate; -47.5% (active) in the test on SK-MEL-5 melanoma; -83% (active) in the test on UACC-62 melanoma; -93.4% (active) in the test on LOX IMVI melanoma.
